Hits are enriched below; roughly 2% of the tested compounds scored in any of these assays.
Gli-Sufu block = Gli-Sufu pathway antagonism; Sufu-KO-LIGHT fibroblasts, Gli luciferase reporter luminescence; inhibition, % at 5 µM; 0.74% of 340,000 active; AID 588413;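 active = inhibition above about 55%, limit read from the data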;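 note: 0% = DMSO-treated cells and 100% = wells with medium but no cells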
NR2F2 inh = blocks human COUP-TFII nuclear receptor; P24468; HEK293T NGFI-A luciferase reporter, luminescence; inhibition, % at 8.6 µM; 0.7% of 370,000 active;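 active = inhibition above a per-plate cutoff, mean inhibition of test wells between control levels plus 3 SD, cut at about 38% in these data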;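 note: cells cotransfected with COUP-TFII expression vector driving the NGFI-A reporter; 0% = median of COUP-TF2 test wells and 100% = reporter-only cells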
Target sequence (P24468 whole entry, looked up): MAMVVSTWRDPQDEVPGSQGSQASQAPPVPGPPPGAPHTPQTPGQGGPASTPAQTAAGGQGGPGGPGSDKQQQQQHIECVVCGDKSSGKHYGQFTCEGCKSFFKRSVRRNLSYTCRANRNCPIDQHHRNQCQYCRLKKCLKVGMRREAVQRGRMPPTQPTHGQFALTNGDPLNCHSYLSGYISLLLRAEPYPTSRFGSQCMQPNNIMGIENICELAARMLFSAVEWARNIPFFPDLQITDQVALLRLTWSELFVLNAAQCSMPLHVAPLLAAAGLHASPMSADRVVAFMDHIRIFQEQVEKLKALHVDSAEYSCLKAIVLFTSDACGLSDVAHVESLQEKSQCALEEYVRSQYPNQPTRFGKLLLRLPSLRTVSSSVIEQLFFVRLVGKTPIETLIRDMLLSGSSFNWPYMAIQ
697 NFkB inh = lowers PMA/ionomycin-induced NF-kB signal in 697 B cells | 697 B-cell NF-kB luciferase reporter, 16 h | inhibition, % at 4 µM | 0.33% of 330,000 active | AID 435022; in the data active = inhibition above about 35%
Jurkat NFkB inh = lowers PMA/ionomycin-induced NF-kB signal in Jurkat cells; inhibition, % at 4 µM; AID 435003; 0.53% of 330,000 active; PMA/ionomycin-induced NF-kB luciferase reporter, luminescence; in the data active = inhibition above about 50%
GalR3 antagonist = antagonists of human GalR3 | O60755 | HEK293 GalR3-CNG cAMP membrane potential fluorescence; galR3 body fused to GalR1 C-terminus | inhibition, % at 3 µM | 0.44% of 360,000 active | AID 651719;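 active = inhibition above the screen-wide average plus 3 SD, cut at about 13% in these data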;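 note: forskolin and galanin both at EC90 stimulate the cells; cAMP rise reported by CNG channel membrane potential dye signal; 0% = forskolin plus galanin with DMSO and 100% = forskolin alone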
VP16 Luc counter = VP16 inhibition counter-screen for COUP-TFII | 25% of 2,500 active | inhibition, % at 8.5 µM | shares compounds with NR2F2 inh | HEK293 Gal4-VP16 luciferase reporter, luminescence; in the data active = inhibition above about 13%
NR2F2 inh conf = confirmation of human COUP-TFII (NR2F2) inhibitors. shares compounds with NR2F2 inh. HEK293 NGFI-A luciferase reporter, luminescence. inhibition, % at 8.5 µM. 45% of 2,500 active. AID 687008;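 active = mean inhibition over three repeats above a set limit taken from the earlier primary screen, cut at about 38% in these data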;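 note: 100% = cells given the luciferase reporter alone without the COUP-TF2 vector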
The depositor's hits bear a star; / = no result shown.

SMILES | Gli-Sufu block | NR2F2 inh | 697 NFkB inh | Jurkat NFkB inh | GalR3 antagonist | VP16 Luc counter | NR2F2 inh conf
CCCCc1ccc2nc(NC(=O)c3ccc(Br)o3)sc2c1 | / | -33 | / | / | / | / | /
CCn1c(Cl)c(C=O)s/c1=N\S(=O)(=O)c1ccccc1 | 2 | 51* | -81 | 5 | 0 | 48* | 36
COc1cccc(-c2cc(C(C)=O)c3n(c2=O)CCC3)c1OC | / | -5 | / | / | / | / | /
O=C(c1ccccc1)c1ccc(Cn2cc(CCCO)nn2)cc1 | 24 | 37* | -18 | 29 | -8 | 6 | 13
Cc1c(CCC(=O)NCCCC(=O)O)c(=O)oc2cc3oc4c(c3cc12)CCCC4 | 13 | 49* | 32 | 3 | -3 | 35* | 34
CCN(CC)S(=O)(=O)c1cc(NC(=O)c2ccc3c(c2)NC(=O)C(C)S3)ccc1C (stereo not given) | 4 | 61* | -5 | 11 | -1 | 9 | 47*
COC(=O)C1CN(CCc2ccccc2)CCS(=O)(=O)N1Cc1ccc(Cl)cc1 (stereo not given) | / | 1 | / | / | / | / | /
O=C(NC1CCCCN(Cc2ccc(Cl)cc2)C1=O)c1ccc(F)cc1 (stereo not given) | / | 0 | / | / | / | / | /
Cc1cc(C(=O)CSc2ccc(F)cc2)cc(C)c1OC(=S)N(C)C | -8 | 73* | -136 | -21 | -1 | 57* | 85*
Cc1ccc(-n2c(Cc3cccs3)nnc2SCC(=O)Nc2ccc(OCc3ccccc3)cc2)cc1 | / | 4 | / | / | / | / | /
Cc1nn(C)c(C)c1/C=N/NC(=O)C(C)(C)Oc1ccc(Cl)cc1 | 5 | / | 7 | 6 | / | / | /
COc1ccc(C(=O)Nc2ccc(Cl)c(S(=O)(=O)N3CCOCC3)c2)cc1 | -3 | 59* | -6 | 17 | -5 | -6 | 25
CN(Cc1ccccc1)C(=O)c1ccc(NC(=O)Cc2ccc(NC(=O)C3CCCN(C(=O)CCc4ccccc4)C3)cc2)cc1 (stereo not given) | 29 | 75* | / | / | -8 | 8 | 70*
O=S1(=O)CC(N2CCN(Cc3ccccc3F)CC2)CN1Cc1cn(Cc2ccc(C(F)(F)F)cc2)nn1 (stereo not given) | / | 60* | / | / | -7 | -6 | 14
COCc1cc(N2CCN(C(=O)OC(C)(C)C)C[C@@H]2C)ccc1N1CCN(Cc2ccccc2)[C@@H](C)C1 | / | 37* | / | / | -7 | 5 | 16
Cc1nn(-c2ccccc2)c(N)c1-c1ccccc1 | -17 | -39 | -39 | -45 | -5 | / | /
COc1ccc(C(=O)OCCN2CCN(C3CN(Cc4cn(Cc5ccccc5C(F)(F)F)nn4)S(=O)(=O)C3)CC2)cc1OC (stereo not given) | / | 48* | / | / | / | 0 | 17
c1ccc(-c2cnc(-c3ccccn3)nn2)cc1 | -44 | -22 | -157 | -114 | -6 | / | /
CCOc1cc(/C=C2\COc3ccccc3C2=O)cc(Br)c1OCC(=O)N(C)C | 14 | 38* | 23 | 24 | -4 | 4 | 28
CC(C)c1ccc(/C=C/C(=O)Nc2ccc(CN3CCOCC3)cc2)cc1 | 8 | 14 | -48 | 37 | -4 | / | /
CC1CCN(C(=O)C2CCCN(C(=O)c3ccc4c(c3)NC(=O)CS4)C2)CC1 (stereo not given) | / | -8 | / | / | / | / | /
O=C(NCCCc1ccccc1)[C@H](Cc1c[nH]c2ccccc12)NC1(C(=O)NCCc2c[nH]c3ccccc23)CCC1 | / | 2 | / | / | / | / | /
COc1ccc(CCNC(=O)c2ccc(Cl)c(S(=O)(=O)N3CCCC3)c2)cc1 | 7 | 41* | -5 | 4 | -3 | -4 | 20
CCCCC(NC(=O)Cc1c(C)c2cc3c4c(oc3cc2oc1=O)CCCC4)C(=O)O (stereo not given) | 11 | -4 | 2 | -27 | -7 | / | /
S=C1NC2=C(CCCC2=C2SCCS2)C(c2ccccc2)N1 (stereo not given) | -8 | 37* | 0 | -12 | -4 | -8 | -5
SMILES | Gli-Sufu block | NR2F2 inh | 697 NFkB inh | Jurkat NFkB inh | GalR3 antagonist | VP16 Luc counter | NR2F2 inh conf
Cc1cc(SCC(=O)c2ccccc2)n2nc(C)nc2n1 | -2 | 45* | 10 | 3 | -4 | 13* | 32
CCc1ccc(CCNC(=O)OCCCN2CCC3(CCC(c4ccccc4)CC3)C2=O)cc1 (stereo not given) | / | 41* | / | / | / | -7 | 7
COc1ccc2nc(NC(=O)C3CCN(S(=O)(=O)c4cccc5nsnc45)CC3)sc2c1 | 19 | 78* | -49 | 12 | -4 | 5 | 51*
CCOC(=O)[C@@]12CCCC=C1N(CCc1ccc(Cl)cc1)C(=O)[C@H]2CC(=O)NCc1ccc(OC)c(OC)c1 | / | -1 | / | / | / | / | /
O=C(CCCSc1ccccc1)Nc1ccc(Cl)c(S(=O)(=O)N2CCOCC2)c1 | 8 | 40* | -17 | 24 | -5 | 12 | 26
Cc1occc1-c1nnc(SCC(=O)N[C@@H]2CCc3ccccc32)n1-c1ccccc1 | / | 11 | / | / | / | / | /
Cc1ccccc1C(=O)N1CCN(c2ccc(NC(=S)NC(=O)c3ccco3)cc2)CC1 | 14 | 46* | 18 | -9 | -3 | -8 | 18
Cc1cc2c(s1)c1cnn(Cc3cc(F)c(F)cc3F)c(=O)c1n2C | / | -11 | / | / | / | / | /
CC(C)(N[C@@H](Cc1ccccc1)C(=O)NCCCc1ccccc1)C(=O)NCc1ccccc1 | / | -3 | / | / | / | / | /
O=C(NC1CCCCN(Cc2ccc(Cl)cc2)C1=O)c1cccc2nsnc12 (stereo not given) | / | 12 | / | / | / | / | /
CCCC1CCC2(CCCN2CCOC(=S)Nc2ccccc2Br)CC1 (stereo not given) | / | 26 | / | / | / | / | /
CC1CCN(C(=O)c2ccc3c(c2NCCO)C(=O)c2ccccc2C3=O)CC1 | 6 | 2 | 8 | -1 | -1 | / | /
Cc1cc(C)cc(NC(=O)C2(C(=O)C3CC3)CC(c3ccccc3C(F)(F)F)=NO2)c1 (stereo not given) | / | -2 | / | / | / | / | /
O=C(NC1CCCCN(Cc2ccc(Cl)cc2)C1=O)c1ccc(COc2ccccc2)cc1 (stereo not given) | / | 53* | / | / | / | -1 | 12
CN(C)C/C=C/C(O)(c1ccccc1)c1ccccc1 | 2 | 7 | 7 | 0 | -3 | / | /
O=C(NC1CCCCC1)c1n[nH]c2c1CCCCC2 | -30 | 50* | -112 | 0 | -2 | -19 | 37
O=C(OCCC12CC3CC(CC(C3)C1)C2)c1ccc(NCc2cc(O)ccc2O)cc1 | 82* | 90* | / | / | -2 | 78* | 101*
COc1cccc(/C=C2\CC3(OC(=O)C4CCCCC4)CCCN2C3)c1 (stereo not given) | / | 2 | / | / | / | / | /
CCCCN(CCCNC(=O)c1ccc2c(c1)NC(=O)CN2C)c1ccccc1 | / | 45* | / | / | -5 | 8 | 14
